Calls of active or inactive are those of the source.
What was measured:
[1] = E. coli DRC41 culture turbidity changes, primary screen, E. coli filamentation inducer project, strain DRC41, OD650, 48 h (AID 1152);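 further: E. coli MC1000 strain DRC41 lacking acrAB efflux pump and sulA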; conditions: E. coli DRC41 (acrAB sulA), higher = more signal, called active from +8 up or from −8 down
[2] = small-molecule binders of probe aLefty1, primary screen, biochemical, small-molecule microarray, 635/667 nm fluorescence (AID 1153); conditions: higher = more signal;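 further: score merges spot fluorescence with signal-to-noise ratio from the scanned slide images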
[3] = PSAC antagonists in infected red cells, primary screen, cell-based, P. falciparum Indochina, OD700, 1 h (AID 1154); conditions: P. falciparum Indochina infected RBC osmotic lysis, higher = more signal, called active from +8 up or from −8 down
[4] = PSAC antagonists in infected red cells, primary screen, cell-based, P. falciparum Indochina, OD700, 2 h (AID 1155);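 further: lysis reports solute entry through the parasite surface anion channel PSAC; channel blockers reduce lysis of infected cells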; conditions: P. falciparum Indochina infected erythrocytes, osmotic lysis OD700; higher = more signal, called active from +8 up or from −8 down
[5] = osmotic lysis modulators in infected erythrocytes, primary screen, PSAC antagonist project, cell-based, P. falciparum Indochina, OD700, 3 h (AID 1156); conditions: higher = more signal, called active from +8 up or from −8 down
[6] = PSAC antagonists in infected red cells, primary screen, cell-based, P. falciparum Indochina, OD700, 18 h (AID 1157); conditions: P. falciparum Indochina infected erythrocytes, osmotic lysis OD700, 18 h; higher = more signal, called active from +8 up or from −8 down
[7] = modulators of S6 phosphorylation in cells, primary screen, cell-based, A549, cytoblot, luminescence, serum-stimulated (AID 1158); conditions: A549 phospho-S6 cytoblot, 5 h, higher = more signal;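 further: serum-stimulated A549 lung adenocarcinoma cells; signal is phosphorylated S6 detected by cytoblot immunostaining with HRP secondary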
[8] = target: NADPH oxidase 2 (Homo sapiens) (UniProt P04839); test: NOX2-dependent H2O2 signal modulators, primary screen, NOX inhibitor project, cell-based, HEK293-NOX2, PMA-stimulated, Amplex Red fluorescence (AID 1159); conditions: 45 min, higher = more signal, called active from +8 up or from −8 down; further: test concentration not given here
NADPH oxidase 2 (Homo sapiens), sequence (P04839 whole entry, looked up): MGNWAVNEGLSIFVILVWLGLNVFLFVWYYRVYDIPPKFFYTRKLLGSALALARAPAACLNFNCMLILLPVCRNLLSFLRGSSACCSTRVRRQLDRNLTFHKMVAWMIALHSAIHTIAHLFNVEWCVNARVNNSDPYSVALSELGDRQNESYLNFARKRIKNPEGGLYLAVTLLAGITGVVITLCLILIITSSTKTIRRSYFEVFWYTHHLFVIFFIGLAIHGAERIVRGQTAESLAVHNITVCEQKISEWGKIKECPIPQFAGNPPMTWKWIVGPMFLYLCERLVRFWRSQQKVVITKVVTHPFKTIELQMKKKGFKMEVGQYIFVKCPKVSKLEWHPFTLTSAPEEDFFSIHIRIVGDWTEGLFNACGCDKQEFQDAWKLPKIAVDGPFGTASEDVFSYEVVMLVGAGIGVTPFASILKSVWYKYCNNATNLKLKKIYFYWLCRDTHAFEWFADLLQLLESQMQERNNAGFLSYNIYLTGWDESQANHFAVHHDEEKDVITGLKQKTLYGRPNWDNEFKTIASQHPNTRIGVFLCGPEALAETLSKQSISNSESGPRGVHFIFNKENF

[9] = target: NADPH oxidase 4 (Homo sapiens) (UniProt Q9NPH5); test: NOX4-dependent H2O2 signal modulators, primary screen, NOX inhibitor project, cell-based, HEK293-NOX4, tetracycline-induced, Amplex Red fluorescence (AID 1160); conditions: 45 min, higher = more signal, called active from +8 up or from −8 down
NADPH oxidase 4 (Homo sapiens), sequence (Q9NPH5 whole entry, looked up): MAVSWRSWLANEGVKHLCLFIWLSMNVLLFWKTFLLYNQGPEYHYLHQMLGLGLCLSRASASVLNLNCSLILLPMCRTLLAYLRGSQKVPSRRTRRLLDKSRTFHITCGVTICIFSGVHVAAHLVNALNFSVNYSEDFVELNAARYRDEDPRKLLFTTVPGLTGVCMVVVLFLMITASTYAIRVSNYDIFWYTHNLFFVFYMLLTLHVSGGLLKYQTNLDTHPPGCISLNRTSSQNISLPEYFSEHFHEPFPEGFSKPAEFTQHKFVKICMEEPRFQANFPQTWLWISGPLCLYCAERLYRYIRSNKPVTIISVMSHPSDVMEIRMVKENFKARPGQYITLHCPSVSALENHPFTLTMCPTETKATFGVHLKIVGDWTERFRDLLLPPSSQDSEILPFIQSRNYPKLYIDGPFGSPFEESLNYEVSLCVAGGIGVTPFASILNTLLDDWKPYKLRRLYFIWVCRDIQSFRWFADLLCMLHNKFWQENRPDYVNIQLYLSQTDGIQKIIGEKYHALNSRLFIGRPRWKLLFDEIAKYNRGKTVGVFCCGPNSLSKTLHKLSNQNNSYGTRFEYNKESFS

[10] = target: NADPH oxidase 5 (Homo sapiens) (UniProt Q96PH1); test: NOX5-dependent H2O2 signal modulators, primary screen, NOX inhibitor project, cell-based, HEK293-NOX5, Amplex Red fluorescence (AID 1161); conditions: HEK293-NOX5, ionomycin, 45 min, higher = more signal
NADPH oxidase 5 (Homo sapiens), sequence (Q96PH1 whole entry, looked up): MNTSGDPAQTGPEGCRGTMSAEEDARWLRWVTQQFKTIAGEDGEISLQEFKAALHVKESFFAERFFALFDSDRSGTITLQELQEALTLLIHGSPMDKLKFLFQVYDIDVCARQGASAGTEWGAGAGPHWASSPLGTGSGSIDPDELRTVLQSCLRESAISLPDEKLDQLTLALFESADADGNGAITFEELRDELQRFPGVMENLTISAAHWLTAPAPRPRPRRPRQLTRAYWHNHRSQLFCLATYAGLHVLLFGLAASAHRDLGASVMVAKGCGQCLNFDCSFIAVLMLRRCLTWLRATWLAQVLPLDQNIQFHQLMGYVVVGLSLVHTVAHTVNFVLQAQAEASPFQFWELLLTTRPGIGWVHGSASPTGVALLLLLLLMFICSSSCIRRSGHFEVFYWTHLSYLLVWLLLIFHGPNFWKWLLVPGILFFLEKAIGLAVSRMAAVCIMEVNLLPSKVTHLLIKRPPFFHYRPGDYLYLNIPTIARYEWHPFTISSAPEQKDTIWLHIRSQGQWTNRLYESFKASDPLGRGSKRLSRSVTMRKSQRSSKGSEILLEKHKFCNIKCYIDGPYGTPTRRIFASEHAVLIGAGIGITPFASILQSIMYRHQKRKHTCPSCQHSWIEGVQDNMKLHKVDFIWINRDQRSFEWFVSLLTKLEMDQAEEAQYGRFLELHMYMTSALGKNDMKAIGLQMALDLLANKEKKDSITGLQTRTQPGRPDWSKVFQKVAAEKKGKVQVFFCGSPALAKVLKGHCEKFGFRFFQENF

[11] = A549 cell viability effects, profiling panel, calcein-AM fluorescence, 48 h, basal (AID 1162); conditions: higher = more signal; further: test concentration not given here
[12] = adipocyte viability effects, profiling panel, cell-based, 3T3-L1 adipocytes, calcein-AM fluorescence, 48 h, basal (AID 1163); conditions: 3T3-L1 adipocytes viability, higher = more signal; further: test concentration not given here
[13] = HepG2 cell viability effects, profiling panel, calcein-AM fluorescence, 48 h, basal (AID 1164); conditions: higher = more signal; further: test concentration not given here
[14] = MM1S cell viability effects, profiling panel, calcein-AM fluorescence, 48 h, basal (AID 1165); conditions: higher = more signal;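 further: viability of MM1S multiple myeloma cells under basal unstimulated conditions; test concentration not given here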
[15] = basal RPMI8226 viability, no added stimulus, profiling panel, cell-based, calcein-AM fluorescence, 48 h, PK04 Diversity Set (AID 1166); conditions: RPMI8226 myeloma viability, higher = more signal;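 further: cells grown under basal conditions without added stimulus; test concentration not given here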
[16] = basal HepG2 mitochondrial membrane potential changes, profiling panel, cell-based, JC-1 fluorescence, 24 h, 100 nL compound (AID 1167); conditions: higher = more signal; further: test concentration not given here
[17] = basal 3T3-L1 adipocyte mitochondrial potential changes, profiling panel, cell-based, JC-1 fluorescence, 3T3-L1 adipocytes, 24 h, 100 nL compound (AID 1168); conditions: JC-1 mitochondrial fluorescence, higher = more signal, called active from +8 up or from −8 down; further: test concentration not given here
[18] = basal RPMI8226 mitochondrial membrane potential changes, profiling panel, cell-based, JC-1 fluorescence, 24 h, 100 nL compound (AID 1169); conditions: RPMI8226 myeloma, JC-1 mitochondrial potential fluorescence, higher = more signal; further: test concentration not given here
[19] = basal MM1S mitochondrial membrane potential changes, profiling panel, cell-based, JC-1 fluorescence, 24 h, 100 nL compound (AID 1170); conditions: higher = more signal; further: test concentration not given here
[20] = A549 lung cancer cell viability effects, profiling panel, resazurin fluorescence, 24 h, PK04 Diversity Set (AID 1171); conditions: higher = more signal, called active from +8 up or from −8 down; further: test concentration not given here

SMILES | z-score [1] | composite z-score [2] | z-score [3] | z-score [4] | z-score [5] | z-score [6] | z-score [7] | z-score [8] | z-score [9] | z-score [10] | z-score [11] | z-score [12] | z-score [13] | z-score [14] | z-score [15] | z-score [16] | z-score [17] | z-score [18] | z-score [19] | z-score [20]
COc1ccc(O[C@H]2C=C[C@@H](c3ccccc3)O[C@@H]2CON=C(C)CCN2CCCc3nc(C)c(C)cc32)cc1 | 0.379 (inactive) | 0.0341 | 4.35 (inactive) | 0.711 (inactive) | 0.938 (inactive) | 0.588 (inactive) | -0.121 | -1.81 (inactive) | -0.049 (inactive) | -0.297 | 0.0505 | -0.351 | -0.491 | -2.13 | -2.37 | 2.98 | -0.853 (inactive) | 0.414 | -0.294 | 0.154 (inactive)
CC(=O)OC[C@H]1O[C@H](CC=NOC[C@@H](O)[C@H]2O[C@@H]3OC(C)(C)O[C@@H]3[C@H]2O)C=C[C@@H]1OC(C)=O | -1.11 (inactive) | 0.145 | 0.466 (inactive) | 0.274 (inactive) | 0.0662 (inactive) | 0.466 (inactive) | -0.549 | -0.462 (inactive) | 0.136 (inactive) | -0.515 | 0.873 | -1 | -0.188 | 0.494 | -0.594 | 0.218 | 0.555 (inactive) | 0.632 | -0.527 | 0.0766 (inactive)
CO[C@@H]1C=CCC(=O)N[C@@H](C)C(=O)OC[C@@H](NS(=O)(=O)c2ccc(C)cc2)[C@H](C)C=CCC(=O)OC[C@H]1C | -0.481 (inactive) | -0.141 | 0.0412 (inactive) | 0.149 (inactive) | -0.802 (inactive) | 0.109 (inactive) | -0.327 | -9.51 (active) | 0.732 (inactive) | -0.0177 | -0.533 | 0.37 | 0.495 | -0.0903 | -0.431 | 0.0105 | 0.0826 (inactive) | -0.782 | 0.301 | 0.179 (inactive)
C[C@@H]1CC[C@H]2C(=O)OC(Cc3ccccc3)CN2[C@H]1c1ccc(Br)cc1 (stereo not given in full) | 0.283 (inactive) | -0.0111 | 1.96 (inactive) | 0.728 (inactive) | -0.23 (inactive) | 0.54 (inactive) | -0.0843 | 0.379 (inactive) | 0.268 (inactive) | 0.151 | 1.47 | -1.25 | 0.556 | 0.637 | -0.66 | 1.34 | -1.43 (inactive) | 0.558 | -0.332 | 0.472 (inactive)
CC(CCC(=O)OC[C@H]1O[C@H](C#Cc2ccccc2)C=C[C@@H]1Oc1ccc(C)cc1)=NOC(C)CN1CCCc2nc(C)c(C)cc21 (stereo not given in full) | -0.651 (inactive) | 0.106 | 5.4 (inactive) | 0.859 (inactive) | 0.785 (inactive) | 0.735 (inactive) | -0.624 | -0.866 (inactive) | -0.435 (inactive) | -0.297 | -0.177 | -0.271 | 0.267 | -2.18 | -1.39 | 0.542 | -2.38 (inactive) | -0.7 | -0.74 | -0.719 (inactive)
CN1CCc2nc(-c3ccccc3)c(-c3ccccc3)cc2C1 | 0.67 (inactive) | -0.0748 | 0.296 (inactive) | -0.0787 (inactive) | 0.406 (inactive) | -0.021 (inactive) | -0.76 | -0.512 (inactive) | -0.0205 (inactive) | -0.409 | -0.244 | 0.665 | 0.135 | 0.33 | 0.455 | 0.25 | -0.53 (inactive) | 0.344 | -0.201 | 0.752 (inactive)
CC(C)[C@@H](OCc1ccccc1)[C@H](C)C=NO[C@@H](C)c1cn([C@H](CO)Cc2ccccc2)nn1 | 0.502 (inactive) | 0.086 | 1.82 (inactive) | -0.246 (inactive) | -0.038 (inactive) | 0.245 (inactive) | -0.78 | -1.07 (inactive) | -0.046 (inactive) | -0.543 | 0.0751 | 0.143 | -0.112 | -0.265 | 0.0853 | -0.944 | -1.54 (inactive) | 0.362 | -0.318 | -0.877 (inactive)
CC(=O)OC[C@H]1O[C@H](CC=NOC(C)CN2CCCc3nc(C)c(C)cc32)C=C[C@@H]1OC(C)=O (stereo not given in full) | 0.134 (inactive) | -0.0222 | 1.3 (inactive) | 0.674 (inactive) | 0.594 (inactive) | 0.588 (inactive) | -0.597 | -2.12 (inactive) | -2.2 (inactive) | -0.898 | -0.234 | 0.114 | -0.806 | -2.94 | -0.639 | -0.706 | 0.264 (inactive) | -0.131 | -0.188 | -0.135 (inactive)
CO[C@@H]1C=CCC(=O)N[C@@H](C)C(=O)OC[C@@H](OC)[C@H](C)C=CCC(=O)OC[C@H]1C | 0.0083 (inactive) | -0.149 | -0.0896 (inactive) | 0.233 (inactive) | 0.442 (inactive) | 0.205 (inactive) | 0.15 | -0.27 (inactive) | 0.0964 (inactive) | -0.367 | 0.234 | 0.374 | 0.0804 | 0.316 | 0.389 | 0.589 | -0.848 (inactive) | 0.674 | 0.704 | 0.474 (inactive)

— PubChem BioAssay
